EPAC1 ag – EPAC1 (human) agonism. Potency, µM (series often up to 154 µM), actives largely listed as activators. EPAC1 agonist qHTS, biochemical assay; response scale: 100% = response to 6.5 mM cAMP. O95398. actives 0.073% (n = 360,000). AID 720707; note: nearly all actives have a fitted effect of over 60% in size
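Nucleotide exchange assay: 100 nM EPAC1 with 250 nM Rap1B loaded with BODIPY-GDP and 50 uM GDP, room temperature. Fluorescence (480/540 nm) read every 5 min for 30 min; signal change normalized to 6.5 mM cAMP as full agonist.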
EPAC2 antagonist – EPAC2 (human) antagonism. Q8WZA2. Potency, µM (series often up to 114 µM), usual class: inhibitors. actives 0.18% (n = 360,000). EPAC2 GEF exchange of Rap1B-BODIPY-GDP, fluorescence; note: nearly all actives have a fitted effect of over 45% in size
IL-2 act – activators of IL-2. IL-2 activation reporter assay, cell-based qHTS; stimulated with anti-CD3/CD4/CD28 beads; in transgenic mouse T cells. activation, % (series mostly up to about 46 µM). actives 0.065% (n = 360,000); in the data active = activation above about 50%; inconclusive = mostly about 30% to 49%
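Unstimulated transgenic mouse T cells; 60-min compound exposure; bead-based TCR/CD4/CD28 stimulation; 18 h culture, 37 degrees C; dual fluorescence (EGFP, DsRed) plate cytometry.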
EPAC2 ag – EPAC2 (human) agonism | EPAC2 activation, biochemical qHTS; response scale: 100% = 6.5 mM cAMP response | Potency, µM (series often up to 154 µM), hits mostly activators | Q8WZA2 | actives 0.079% (n = 360,000) | AID 720711; note: nearly all actives have a fitted effect of over 50% in size
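In this primary screen, activation is scored as increased exchange of BODIPY-GDP from Rap1B by 100 nM EPAC2, with 50 uM GDP as competitor. Signal is normalized to the 6.5 mM cAMP agonist control.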
PKM2 act – PKM2 (human) enzyme activation; P14618; purified PKM2, Kinase-Glo ATP luminescence, activation; response scale: 0% is enzyme alone, no compound; Potency, µM (doses to about 57.5 µM), most hits filed as activators; actives 0.34% (n = 260,000); AID 1631; note: nearly all actives have a fitted effect of over 55% in size
Target sequence (P14618 whole entry, looked up): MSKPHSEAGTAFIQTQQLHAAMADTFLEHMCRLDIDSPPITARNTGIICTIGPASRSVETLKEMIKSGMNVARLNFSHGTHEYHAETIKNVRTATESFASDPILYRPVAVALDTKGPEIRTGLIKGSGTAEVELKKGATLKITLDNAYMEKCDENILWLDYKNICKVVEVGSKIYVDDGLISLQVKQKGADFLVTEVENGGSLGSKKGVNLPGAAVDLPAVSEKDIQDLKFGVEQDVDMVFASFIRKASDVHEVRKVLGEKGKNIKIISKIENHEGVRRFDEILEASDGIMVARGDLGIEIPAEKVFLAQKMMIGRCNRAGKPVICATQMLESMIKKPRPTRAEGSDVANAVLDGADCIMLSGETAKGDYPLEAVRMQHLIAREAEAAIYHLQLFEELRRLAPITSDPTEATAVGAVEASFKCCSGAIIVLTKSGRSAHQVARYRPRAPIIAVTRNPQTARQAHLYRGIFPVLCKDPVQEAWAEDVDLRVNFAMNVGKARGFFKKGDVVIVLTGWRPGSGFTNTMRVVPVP
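Purified hPK-M2 (>95%) run at intermediate activity with 0.1 mM ADP and 0.5 mM PEP in 50 mM imidazole pH 7.2, KCl, MgCl2; 1 h room temperature. ATP formed read by Kinase-Glo luminescence; normalized to uninhibited and no-enzyme controls.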
EPAC1 antagonist – antagonists of human EPAC1 | O95398 | EPAC1 GEF assay, Rap1b-BODIPY-GDP exchange fluorescence | Potency, µM (doses to about 115 µM), usual class: inhibitors | actives 0.14% (n = 360,000) | AID 720709; note: nearly all actives have a fitted effect of over 50% in size
Each line names hits and unclear results; the compound was inactive in the other large screens. Shown are actives, neighbours in structure and some others; about 0.64% of the full set was active somewhere. Unless noted, calls come from the whole dose curve; as a rule, active = well fitted curve in the direction sought with a large enough effect; inconclusive = small, poorly fitted or top-dose-only effect, or another doubt; inactive = no such curve, though single readings can be large; an effect the other way counts as inactive or inconclusive.

COCCCNC(=O)COc1ccc(S(=O)(=O)Nc2ccccc2)cc1	PKM2 act 14.1µM
COCCn1c(SCC(=O)Nc2ccccc2)nc2c1c(=O)[nH]c(=O)n2C	PKM2 act 6.3µM
COC1=CC(=O)c2nc(Cl)ccc2C1=O	EPAC2 antagonist inconclusive, EPAC1 antagonist inconclusive (no result: PKM2 act)
CCC(C)(C)C1CCC2(CC1)NC(=O)N(CC(=O)N1CCN(c3ccccc3OC)CC1)C2=O (configuration not stated)	none (no result: PKM2 act)
COCCn1c(-c2ccc(OC)cc2)nc2ccccc21	none
Cc1cccc(N2CCN(C(=O)Cn3sc4nc(C)cc(C)c4c3=O)CC2C)c1 (configuration not stated)	PKM2 act inconclusive
CC(C)C[C@H]1COCCS(=O)(=O)N1Cc1cccc(C(F)(F)F)c1	EPAC2 antagonist 14µM (no result: PKM2 act)
C=CCNc1nc2cc(-c3cccc(NC(C)=O)c3)sc2c(=O)n1C	none (no result: PKM2 act)
CCC1(C)NC(=O)N(CC(=O)Nc2cc(C)on2)C1=O (configuration not stated)	none (no result: PKM2 act)
CN(C)c1ccc(C(=O)/C=C/c2ccccc2)cc1	none (no result: PKM2 act)
Nc1ccc2nc(CCCCCCc3nc4ccc(N)cc4[nH]3)[nH]c2c1	PKM2 act 13µM
Cn1c(-c2sccc2OCc2ccc(Cl)cc2Cl)n[nH]c1=S	EPAC1 antagonist 89.1µM
Cc1ccc(C)c(S(=O)(=O)Nc2ccc(C(=O)NCC(c3ccco3)N3CCCCC3)cc2)c1 (configuration not stated)	none
Nc1nc(SCC(=O)Nc2ccc(Br)cc2F)n[nH]1	PKM2 act 22µM
O=C(Nc1cccc(Cl)c1)N(Cc1nc2ccccc2c(=O)[nH]1)Cc1cccs1	EPAC1 ag 89µM
O=C(Nc1ccccc1-c1ccccc1)c1ccccc1	none
O=S(=O)(Nc1ccc(Cl)cc1)c1ccc2c(c1)CCO2	PKM2 act 17.8µM
COc1nc(N(C)S(=O)(=O)c2ccc(C)cc2)nc(C)c1Br	none
O=C(CCCc1cccs1)N1CCN(S(=O)(=O)c2ccccc2Br)CC1	PKM2 act 11µM
O=C(Nc1cccc(C(F)(F)F)c1)c1csc(COCCO)n1	none (no result: PKM2 act)
N=c1oc2c3c4c(cc2cc1C(=O)Nc1ccccc1)CCCN4CCC3	EPAC1 ag inconclusive, EPAC2 ag 112µM
CN(C)c1nc(OCCNC(=O)Nc2ccccc2)nc(N(C)C)n1	EPAC2 ag 10µM
O=C(CN1C(=O)C(=O)c2ccccc21)NCCc1ccccc1	PKM2 act 32µM
Nc1ncnc2c1C(c1ccccc1)c1c(ccc3ccccc13)O2 (configuration not stated)	EPAC2 antagonist 13µM (no result: PKM2 act)
CN(C)/C=C(\C(=O)c1ccc(F)cc1F)c1nnnn1-c1ccccc1	PKM2 act 16µM
CCN1/C(=C/c2ccc3cccc(C)c3[n+]2CC)Sc2ccccc21	IL-2 act 54
O=C(NN=Cc1ccc(O)c(O)c1)c1ccccc1	none (no result: PKM2 act)
CCN(CC)c1ccc2cc(C(=O)NNC(=O)c3ccc(S(=O)(=O)N4CCCCC4)cc3)c(=O)oc2c1	EPAC2 antagonist inconclusive, IL-2 act 59, EPAC2 ag inconclusive, EPAC1 antagonist inconclusive
COc1ccc(NC(=O)CSc2ncn[nH]2)c([N+](=O)[O-])c1	PKM2 act inconclusive
CC(C)C(=O)NC(c1ccccc1)c1cc([N+](=O)[O-])c2cccnc2c1O (configuration not stated)	EPAC1 antagonist 56µM
COc1ccc(OC)c(/C=N/NC(=O)c2cc(-c3ccc(C)o3)nc3ccccc23)c1	PKM2 act 7.9µM
C#Cc1ccc([C@H]2C=C(C(=O)NCc3ccccc3)O[C@@H](OCC)[C@@H]2CCCO)cc1	EPAC2 antagonist 25.1µM
CCSc1nc2ccccc2c(=O)n1C1CCOC(C)(C)C1 (configuration not stated)	EPAC2 antagonist 40µM
COCCCN(C(=O)c1cc2c(s1)CCC2)c1c(N)n(Cc2ccccc2)c(=O)[nH]c1=O	none
Cc1ccc2oc(=O)n(Cc3ccccc3OC(C)C)c2c1	EPAC2 antagonist inconclusive
COc1cccc(-c2nnc3sc(-c4ccccc4)nn23)c1	none
CCOC(=O)CC(=O)Nc1ncnc2c1C(c1ccccc1)c1c(ccc3ccccc13)O2 (configuration not stated)	EPAC2 antagonist inconclusive (no result: PKM2 act)
COc1cc(C(=O)NC(=S)NCc2ccncc2)cc(OC)c1OC	none (no result: PKM2 act)
COc1cc(C(=O)NCc2cccc3ccccc23)cc(Cl)c1OC	PKM2 act 18µM
COc1cc(OC)c(-c2cc(C(=O)O)ccc2OC)c(OC)c1	EPAC1 antagonist 89µM
CCOC1=C2[C@H](c3ccc(Cl)cc3)N(S(=O)(=O)c3ccc(C)cc3)C[C@H]2n2c(=O)n(-c3ccccc3)c(=O)n2C1	none (no result: PKM2 act)
O=C1c2cccc3c(N4CCCCC4)ccc(c23)C(=O)N1c1ccccn1	none
Cc1ccc(N2CC(C(=O)OCC(=O)Nc3ccccc3C)CC2=O)cc1 (configuration not stated)	none (no result: PKM2 act)
COc1cc(C(=O)NCc2cc(C)nc3ccccc23)cc(OC)c1OC	none
O=C(Cc1c(F)cccc1Cl)Nc1nccs1	none
COC(=O)[C@]12CCCCC=C1N(Cc1ccco1)C(=O)[C@H](CC(=O)N1CCN(C(=O)C3CC3)CC1)C2	none (no result: PKM2 act)
Cc1onc(-c2ccccc2)c1C(=O)OCC(=O)c1ccc(F)cc1	none (no result: PKM2 act)
COc1cc2c3nnc(-c4ccc(F)cc4)c-3cn(Cc3cccc(F)c3)c2cc1OC	IL-2 act 76.4, EPAC1 antagonist inconclusive
O=S(=O)(Nc1ccc2c(c1)OCCO2)c1ccc(F)c(F)c1	EPAC1 antagonist inconclusive
CCOC(=O)c1c(NC(=O)CC2Nc3ccccc3NC2=O)sc(C)c1C (configuration not stated)	IL-2 act 157.7
CCc1nnc(NS(=O)(=O)c2ccc(NC(=O)OC)cc2)s1	PKM2 act 28µM
CC(=O)Nc1ccc(Nc2nc3ccccc3nc2NS(=O)(=O)c2ccc(Cl)c([N+](=O)[O-])c2)cc1	EPAC2 antagonist 79.4µM, EPAC1 antagonist inconclusive (no result: PKM2 act)
O=c1cc(CSc2nc3ccccc3c(=O)[nH]2)c2ccc(O)cc2o1	EPAC1 antagonist 50.1µM
O=C(/C=C/c1ccccc1)CC(=O)c1ccccc1O	none
